In the OligoGym collection:

Biological target: ZNF24
Test: pooled miR-30 sensor sort-seq; sequence = guide strand
Conditions: shRNA
Also: reference of the scale not given here.

Sequence	sensor-assay potency score (higher = more potent)
TGGATGATGATCTCGAACCCAA	-0.874
TCTTCTACTAGTACTTCCCGTT	0.168
TAAAAATTTGAGGAACACCCAT	-0.488
TTTCTCTTTCTTTCAAACCTGC	0.00433
TAAGTATTGAATCTTCTTCCAC	-0.673
TTCTGCATTGTGTCTTCTCTGA	0.000948
TAGTGCTCCATTTTCAGTCCTA	0.194
AAAAATTTGAGGAACACCCATA	-0.922
TTCACTCTCCAAATCCTCCAGC	-0.297
TTTGTGTGCGTCTCTGGCCTGA	-0.444
TTGAGGAACACCCATACTGAGA	-1.26
TAATGCTGAAGGAAGCTCCTGC	0.616

Biological target: ZNF250
Test: as above
Conditions: shRNA

Sequence	sensor-assay potency score (higher = more potent)
TAAGACCTGAACTTCACGGTGG	0.671
TTAACAGAGACTTCTCTTGGGC	-0.0398
TGTATTTTGACTCTCTCCCTTG	-0.459
TTATTTTCTTGATCAATCCTCC	0.32
TTTTGTGACACTGAATCGCCAA	0.484
TTTGTGACACTGAATCGCCAAA	-1.66
TTACTAAGGACTGAGCTCTGGC	0.163
